Unmarked numbers belong to inactive results. Inconclusive results are not listed. A call without a number means that no potency is given here. Active and inactive are the calls of the source. Unless noted, calls come from the whole dose curve.
Legend:
[1] = Nuclear factor erythroid 2-related factor 2/antioxidant responsive element (Nrf2/ARE) small molecule agonists: qHTS cell viability counter screen in human keratinocytes (AID 1919968; active = well fitted curve in the direction sought with a large enough effect in the repeat runs; an effect the other way counts as inactive or inconclusive; note: nearly all actives have a fitted effect of over 55% in size)
Outline: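 KeratinoSens HaCaT cells, 1,500/well, preincubated 5 h, then exposed to compounds in DMSO for 23 h at 37 C/5% CO2. Viability read as CellTiter-Fluor fluorescence after 1 h, in the same wells as the ARE-luciferase read.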

[2] = Nuclear factor erythroid 2-related factor 2/antioxidant responsive element (Nrf2/ARE) small molecule agonists: luciferase reporter gene qHTS assay in human keratinocytes (AID 1919969); note: nearly all actives have a fitted effect of over 35% in size; note: potency is the fitted concentration of half-maximal effect
[3] = target: Gonadotropin-releasing hormone receptor (Homo sapiens) (UniProt P30968); test: Human gonadotropin-releasing hormone receptor (GnRHR) small molecule agonists, calcium flux assay in GnRHR-HEK293 cells (AID 1920063); note: nearly all actives have a fitted effect of over 35% in size
Sequence of Gonadotropin-releasing hormone receptor (Homo sapiens) (P30968 whole entry, looked up): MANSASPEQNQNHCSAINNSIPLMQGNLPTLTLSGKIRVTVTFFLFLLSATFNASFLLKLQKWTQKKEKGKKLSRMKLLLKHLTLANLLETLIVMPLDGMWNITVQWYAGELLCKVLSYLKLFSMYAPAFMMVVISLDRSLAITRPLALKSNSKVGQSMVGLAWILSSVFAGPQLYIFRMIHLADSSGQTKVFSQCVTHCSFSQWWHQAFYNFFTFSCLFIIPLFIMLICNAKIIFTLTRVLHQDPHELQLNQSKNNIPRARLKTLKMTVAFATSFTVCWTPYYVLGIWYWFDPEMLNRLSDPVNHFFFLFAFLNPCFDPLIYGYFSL
Outline: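 HEK293 cells stably expressing human GnRHR were dye-loaded for 1 h at 37 C. Compound was added in agonist mode and fluorescence (Ex/Em 480/540) recorded kinetically for 3 min. Fifteen concentrations, triplicates.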

[4] = target: KiSS-1 receptor (Homo sapiens) (UniProt Q969F8); test: Human kisspeptin (KISS1R) small molecule agonists, calcium flux assay in KISS1R-HEK293 cells (AID 1920064; active = well fitted curve in the direction sought with a large enough effect in the repeat runs; an effect the other way counts as inactive or inconclusive)
Sequence of KiSS-1 receptor (Homo sapiens) (Q969F8 whole entry, looked up): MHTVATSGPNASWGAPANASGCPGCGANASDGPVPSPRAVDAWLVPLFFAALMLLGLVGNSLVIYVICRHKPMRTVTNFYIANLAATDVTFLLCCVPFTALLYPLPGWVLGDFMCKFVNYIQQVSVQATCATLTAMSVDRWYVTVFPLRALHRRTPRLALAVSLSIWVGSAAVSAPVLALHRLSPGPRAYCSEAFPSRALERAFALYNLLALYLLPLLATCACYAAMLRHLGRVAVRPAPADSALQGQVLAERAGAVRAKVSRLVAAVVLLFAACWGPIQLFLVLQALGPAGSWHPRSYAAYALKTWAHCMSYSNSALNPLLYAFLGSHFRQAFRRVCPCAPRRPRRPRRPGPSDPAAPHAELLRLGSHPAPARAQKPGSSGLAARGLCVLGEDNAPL
Outline: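 HEK293 cells stably expressing human KISS1R were loaded with calcium dye for 1 h at 37 C, then given compound; fluorescence (Ex/Em 480/540) was read kinetically for 3 min. Fifteen concentrations, triplicate.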

[5] = G protein-coupled receptor (GPCR) small molecule agonists, calcium flux assay: HEK293 wild type cell line counter screen (AID 1920065)
Outline: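 Wild-type HEK293 cells plated 18 h, loaded with calcium dye 1 h at 37 C, then compounds added in agonist mode (ATP as positive control). Kinetic fluorescence Ex/Em 480/540 recorded 3 min at 1 sec intervals; 15 concentrations, triplicate.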

[6] = p53 small molecule agonists, cell-based qHTS assay with human liver microsomes (AID 1963577);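 note: p53 response element beta-lactamase reporter cells with liver microsomes plus NADPH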
Outline: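 HLM-supplemented p53RE-bla reporter assay: 16 h compound exposure at 37 C, microsomes and NADPH each 0.5 mg/mL final, read by fluorescence intensity.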

[7] = p53 small molecule agonists, cell-based qHTS assay with rat liver microsomes (AID 1963578)
Outline: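 Quantitative HTS of the Tox21 10K library: p53RE-bla cells, rat liver microsomes plus NADPH at 0.5 mg/mL final each, 16 h at 37 C, beta-lactamase fluorescence detection.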

[8] = p53 small molecule agonists, cell-based qHTS assay with human liver microsomes: qHTS cell viability counter screen (AID 1963579); note: nearly all actives have a fitted effect of over 45% in size
Outline: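 Viability of p53RE-bla cells is measured as CellTiter-Glo luminescence following a 16 h, 37 C incubation with compound, liver microsomes from human donors and NADPH.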

[9] = p53 small molecule agonists, cell-based qHTS assay with rat liver microsomes: qHTS cell viability counter screen (AID 1963580); note: nearly all actives have a fitted effect of over 45% in size
Outline: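 HCT-116 p53RE-bla, 4,000 cells/well, 5 h pre-incubation; cpd + rat liver microsomes 0.5 mg/mL + NADPH 0.5 mg/mL (final); 16 h, 37 C; CellTiter-Glo, 30 min RT; luminescence.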

[10] = target: 5-hydroxytryptamine receptor 2A (Homo sapiens) (UniProt P28223); test: 5-hydroxytryptamine receptor 2A (HTR2A) small molecule antagonists, cell-based qHTS assay (AID 1963586); note: nearly all actives have a fitted effect of over 45% in size
Sequence of 5-hydroxytryptamine receptor 2A (Homo sapiens) (P28223 whole entry, looked up): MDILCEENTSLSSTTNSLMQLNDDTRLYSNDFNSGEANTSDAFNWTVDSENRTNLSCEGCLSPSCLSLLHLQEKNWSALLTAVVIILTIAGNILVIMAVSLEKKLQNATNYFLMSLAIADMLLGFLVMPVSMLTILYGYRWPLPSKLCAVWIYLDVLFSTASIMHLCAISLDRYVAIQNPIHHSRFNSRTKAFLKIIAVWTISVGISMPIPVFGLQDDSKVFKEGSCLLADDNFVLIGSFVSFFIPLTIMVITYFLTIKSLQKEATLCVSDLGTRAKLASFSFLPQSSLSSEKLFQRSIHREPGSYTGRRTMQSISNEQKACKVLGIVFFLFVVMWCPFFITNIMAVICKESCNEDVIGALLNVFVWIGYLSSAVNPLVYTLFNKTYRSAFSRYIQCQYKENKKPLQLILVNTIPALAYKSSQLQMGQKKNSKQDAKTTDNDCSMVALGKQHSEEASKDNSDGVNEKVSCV
Outline: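 Antagonist-mode intracellular calcium assay: DOI (4 nM) added after 5 min compound pre-incubation at room temperature to dye-loaded HTR2A-CHO cells. Fluorescence followed for 3 min, sampled every second.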

[11] = target: 5-hydroxytryptamine receptor 2A (Homo sapiens) (UniProt P28223); test: 5-hydroxytryptamine receptor 2A (HTR2A) small molecule agonists, cell-based qHTS assay (AID 1963587); note: nearly all actives have a fitted effect of over 30% in size
Outline: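 Kinetic calcium-flux fluorescence (2 min, 1 sec intervals) after compound addition in agonist mode. HTR2A-CHO cells were cultured 18 h, then dye-loaded 1 h at 37 C.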

[12] = target: Muscarinic acetylcholine receptor M1 (Homo sapiens) (UniProt P11229); test: Cholinergic receptor muscarinic 1 (CHRM1) small molecule antagonists, cell-based qHTS assay (AID 1963588); note: nearly all actives have a fitted effect of over 40% in size
Sequence of Muscarinic acetylcholine receptor M1 (Homo sapiens) (P11229 whole entry, looked up): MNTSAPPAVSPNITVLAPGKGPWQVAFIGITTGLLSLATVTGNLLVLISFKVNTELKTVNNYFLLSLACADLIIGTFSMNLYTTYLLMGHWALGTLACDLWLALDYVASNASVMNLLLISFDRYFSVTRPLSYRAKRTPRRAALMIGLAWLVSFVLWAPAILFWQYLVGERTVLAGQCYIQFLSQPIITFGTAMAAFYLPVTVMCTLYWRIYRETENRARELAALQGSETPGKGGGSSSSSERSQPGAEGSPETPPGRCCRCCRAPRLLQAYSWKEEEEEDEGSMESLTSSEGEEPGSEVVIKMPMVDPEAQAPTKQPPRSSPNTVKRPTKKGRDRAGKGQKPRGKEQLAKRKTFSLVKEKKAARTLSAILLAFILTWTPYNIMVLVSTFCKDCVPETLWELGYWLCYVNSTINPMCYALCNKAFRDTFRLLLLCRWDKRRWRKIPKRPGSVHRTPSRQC
Outline: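 CHRM1-CHO calcium-flux assay, antagonist mode. Cells were seeded 18 h, dye-loaded 1 h at 37 C and given compound for 5 min at RT, then acetylcholine was added at 50nM. FDSS fluorescence was read 3 min; 15 concentrations, three runs.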

[13] = target: Muscarinic acetylcholine receptor M1 (Homo sapiens) (UniProt P11229); test: Cholinergic receptor muscarinic 1 (CHRM1) small molecule agonists, cell-based qHTS assay (AID 1963589); note: nearly all actives have a fitted effect of over 35% in size
Outline: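 CHO cells stably expressing human CHRM1 were loaded with calcium dye for 1 h at 37 C, then compound was added in agonist mode. Intracellular calcium fluorescence was followed kinetically at 1 s intervals. Fifteen concentrations were tested in three independent runs.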

[14] = cAMP Responsive Elements (CRE) small molecule agonists, cell-based qHTS assay (AID 1963590)
Outline: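 CRE-bla HEK 293T cells, 2,000/well in DMEM with 10% dialyzed FBS and 25 mM HEPES, pre-incubated 18 h at 37 C, then exposed to compound 3 h at 37 C. Beta-lactamase reporter read with LiveBLAzer B/G FRET substrate after 2 h at room temperature.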

[15] = cAMP Responsive Elements (CRE) small molecule antagonists, cell-based qHTS assay (AID 1963591; active = well fitted inhibition curve with a large enough effect in the signal ratio in the repeat runs, not every such curve was filed as active; the % refers to the signal ratio)
Outline: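 CRE-bla HEK293T cells plated 18 h, then given compound plus NKH477 at 0.25 uM final for 3 h at 37C. Beta-lactamase reporter read with LiveBLAzer B/G FRET substrate after 2 h at room temperature.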

[16] = target: Beta-2 adrenergic receptor (Homo sapiens) (UniProt P07550); test: Adrenergic beta2 receptor (ADRB2) small molecule antagonists, cell-based qHTS assay (AID 1963592); note: series mostly up to about 92 µM; nearly all actives have a fitted effect of over 50% in size
Sequence of Beta-2 adrenergic receptor (Homo sapiens) (P07550 whole entry, looked up): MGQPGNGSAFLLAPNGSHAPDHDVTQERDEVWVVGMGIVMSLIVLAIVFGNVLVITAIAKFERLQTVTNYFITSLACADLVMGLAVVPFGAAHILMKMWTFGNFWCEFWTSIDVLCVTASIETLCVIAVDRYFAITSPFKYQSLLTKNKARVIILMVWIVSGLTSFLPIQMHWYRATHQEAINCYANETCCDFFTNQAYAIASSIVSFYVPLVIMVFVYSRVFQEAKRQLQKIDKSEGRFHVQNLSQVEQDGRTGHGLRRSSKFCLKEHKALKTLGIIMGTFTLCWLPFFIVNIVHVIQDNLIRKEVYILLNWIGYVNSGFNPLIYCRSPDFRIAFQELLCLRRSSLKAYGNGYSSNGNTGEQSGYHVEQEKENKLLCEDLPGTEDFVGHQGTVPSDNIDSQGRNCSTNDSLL
Outline: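 Cells (CHO, stable ADRB2 overexpression) incubated 18-20hr at 37C; compounds added from DMSO; agonist mix (1nM isoproterenol, 100uM IBMX, 25uM Ro-20-1724) added; 0.5hr RT; d2-cAMP and anti-cAMP-cryptate added; 1hr RT; 665/615 nm read.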

[17] = target: Beta-2 adrenergic receptor (Homo sapiens) (UniProt P07550); test: Adrenergic beta2 receptor (ADRB2) small molecule agonists, cell-based qHTS assay (AID 1963593);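 note: CHO cells stably overexpressing human ADRB2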
Outline: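 CHO cells stably over-expressing ADRB2 were plated overnight at 37C, then dosed with compounds plus a stimulation mix containing 100uM IBMX and 25uM Ro-20-1724 for 0.5hr at room temperature. cAMP was measured by HTRF competition, 1hr.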

[18] = target: D(2) dopamine receptor (Homo sapiens) (UniProt P14416); test: Dopamine D2 receptor (DRD2) small molecule agonists, cell-based qHTS assay (AID 1963594); note: nearly all actives have a fitted effect of over 35% in size
Sequence of D(2) dopamine receptor (Homo sapiens) (P14416 whole entry, looked up): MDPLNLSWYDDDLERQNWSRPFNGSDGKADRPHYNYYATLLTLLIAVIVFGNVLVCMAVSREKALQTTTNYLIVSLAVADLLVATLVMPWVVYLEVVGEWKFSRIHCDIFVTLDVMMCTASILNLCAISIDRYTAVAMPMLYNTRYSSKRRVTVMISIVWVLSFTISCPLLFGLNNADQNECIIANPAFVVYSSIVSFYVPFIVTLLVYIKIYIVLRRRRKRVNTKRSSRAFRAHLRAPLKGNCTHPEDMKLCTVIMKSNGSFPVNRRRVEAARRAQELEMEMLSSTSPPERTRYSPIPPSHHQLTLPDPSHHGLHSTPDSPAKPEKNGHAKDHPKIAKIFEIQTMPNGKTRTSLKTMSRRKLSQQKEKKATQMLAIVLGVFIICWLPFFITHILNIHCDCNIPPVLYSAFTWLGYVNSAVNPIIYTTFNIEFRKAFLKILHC
Outline: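 cAMP accumulation in DRD2-HEK293 cells measured by HTRF after 1 h detection; compounds added 10 min before NKH477 (200nM […]) forskolin-analogue stimulation, 30 min at room temperature, with Ro20-1724 present at 0.1 mM final.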

[19] = target: D(2) dopamine receptor (Homo sapiens) (UniProt P14416); test: Dopamine D2 receptor (DRD2) small molecule antagonists, cell-based qHTS assay (AID 1963595; active = well fitted inhibition curve with a large enough effect in the signal ratio in the repeat runs, with a control signal flat; the % refers to the signal ratio)
Outline: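 Readout: HTRF cAMP, cAMP-d2 competing with cellular cAMP for anti-cAMP cryptate, read after 1 h. Cells: DRD2-HEK293. Conditions: 0.1 mM Ro20-1724, 12 nM quinpirole, 200 nM NKH477, 30 min RT.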

[20] = p53 small molecule agonists, cell-based qHTS assay: qHTS cell viability counter screen (AID 1963581); note: nearly all actives have a fitted effect of over 45% in size
Outline: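 p53RE-bla HCT-116 cells, compounds added 5 h after plating and incubated 16 h at 37 C. Cytotoxicity measured in the same wells as intracellular ATP by CellTiter-Glo luminescence after 30 min at room temperature.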

Row | SMILES | Potency [1] | Potency [2] | Potency [3] | outcome [4] | outcome [5] | Potency [6] | Potency [7] | Potency [8] | Potency [9] | Potency [10] | Potency [11] | Potency [12] | Potency [13] | Potency [14] | Potency [15] | Potency [16] | Potency [17] | Potency [18] | Potency [19] | Potency [20]
1 | O=C1CCCCCCCCCCCCCC1 | inactive | inactive | inactive | inactive | inactive | inactive | inactive | inactive | inactive | inactive | inactive | inactive | inactive | inactive | inactive | inactive | inactive | inactive | inactive | –
2 | COc1ccc2c(c1)c(CC(=O)OCC(=O)O)c(C)n2C(=O)c1ccc(Cl)cc1 | inactive | inactive | inactive | inactive | inactive | inactive | inactive | inactive | inactive | – | – | – | – | – | – | inactive | – | inactive | inactive | inactive
3 | NC(=O)C(=O)N/N=C/c1ccc([N+](=O)[O-])o1 | inactive | 29.8 µM (active) | inactive | inactive | inactive | inactive | inactive | inactive | inactive | inactive | inactive | inactive | inactive | inactive | inactive | inactive | inactive | – | inactive | –
4 | Oc1cc2ccccc2cc1O | inactive | inactive | inactive | inactive | inactive | inactive | inactive | inactive | inactive | inactive | inactive | inactive | inactive | inactive | inactive | inactive | inactive | inactive | inactive | –
5 | CCC(=O)C(=O)CC | inactive | inactive | inactive | inactive | inactive | inactive | inactive | inactive | inactive | inactive | inactive | inactive | inactive | inactive | inactive | inactive | inactive | inactive | – | –
6 | C=Cc1ccccc1C=C | inactive | inactive | inactive | inactive | inactive | inactive | inactive | inactive | inactive | inactive | inactive | inactive | inactive | inactive | inactive | inactive | – | inactive | inactive | –
